Measured values as given in PubChem BioAssay AID1671202 (University of Kansas High Throughput Screening Laboratory, 2021).
Values joined by “and” are separate entries in the source; they are usually repeats but may differ in a detail not shown here. Equal values may be shown once. The campaign covered roughly 190,000 compounds. About 6,900 (3.6%) were called active. This is one part of a sample in which actives are shown more often than they occur. Cut-off read from the data, not from the text of the source: active = inhibition above about 50%; inactive = the rest. A structure can be active in one record and inactive in another.

Each compound was assayed against Huntingtin (Homo sapiens) (UniProt P42858) (assay: mutant huntingtin-calmodulin interaction inhibitors – biochemical, AlphaScreen, primary screen (AID 1671202;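 for inhibition: 0% = both proteins with DMSO and 100% = one protein alone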)). Conditions: AlphaScreen His-mHTT/GST-CaM binding, luminescence; at 15 µM, stronger effect = higher value.
Sequence of Huntingtin (Homo sapiens) (P42858 whole entry, looked up, stated change not applied): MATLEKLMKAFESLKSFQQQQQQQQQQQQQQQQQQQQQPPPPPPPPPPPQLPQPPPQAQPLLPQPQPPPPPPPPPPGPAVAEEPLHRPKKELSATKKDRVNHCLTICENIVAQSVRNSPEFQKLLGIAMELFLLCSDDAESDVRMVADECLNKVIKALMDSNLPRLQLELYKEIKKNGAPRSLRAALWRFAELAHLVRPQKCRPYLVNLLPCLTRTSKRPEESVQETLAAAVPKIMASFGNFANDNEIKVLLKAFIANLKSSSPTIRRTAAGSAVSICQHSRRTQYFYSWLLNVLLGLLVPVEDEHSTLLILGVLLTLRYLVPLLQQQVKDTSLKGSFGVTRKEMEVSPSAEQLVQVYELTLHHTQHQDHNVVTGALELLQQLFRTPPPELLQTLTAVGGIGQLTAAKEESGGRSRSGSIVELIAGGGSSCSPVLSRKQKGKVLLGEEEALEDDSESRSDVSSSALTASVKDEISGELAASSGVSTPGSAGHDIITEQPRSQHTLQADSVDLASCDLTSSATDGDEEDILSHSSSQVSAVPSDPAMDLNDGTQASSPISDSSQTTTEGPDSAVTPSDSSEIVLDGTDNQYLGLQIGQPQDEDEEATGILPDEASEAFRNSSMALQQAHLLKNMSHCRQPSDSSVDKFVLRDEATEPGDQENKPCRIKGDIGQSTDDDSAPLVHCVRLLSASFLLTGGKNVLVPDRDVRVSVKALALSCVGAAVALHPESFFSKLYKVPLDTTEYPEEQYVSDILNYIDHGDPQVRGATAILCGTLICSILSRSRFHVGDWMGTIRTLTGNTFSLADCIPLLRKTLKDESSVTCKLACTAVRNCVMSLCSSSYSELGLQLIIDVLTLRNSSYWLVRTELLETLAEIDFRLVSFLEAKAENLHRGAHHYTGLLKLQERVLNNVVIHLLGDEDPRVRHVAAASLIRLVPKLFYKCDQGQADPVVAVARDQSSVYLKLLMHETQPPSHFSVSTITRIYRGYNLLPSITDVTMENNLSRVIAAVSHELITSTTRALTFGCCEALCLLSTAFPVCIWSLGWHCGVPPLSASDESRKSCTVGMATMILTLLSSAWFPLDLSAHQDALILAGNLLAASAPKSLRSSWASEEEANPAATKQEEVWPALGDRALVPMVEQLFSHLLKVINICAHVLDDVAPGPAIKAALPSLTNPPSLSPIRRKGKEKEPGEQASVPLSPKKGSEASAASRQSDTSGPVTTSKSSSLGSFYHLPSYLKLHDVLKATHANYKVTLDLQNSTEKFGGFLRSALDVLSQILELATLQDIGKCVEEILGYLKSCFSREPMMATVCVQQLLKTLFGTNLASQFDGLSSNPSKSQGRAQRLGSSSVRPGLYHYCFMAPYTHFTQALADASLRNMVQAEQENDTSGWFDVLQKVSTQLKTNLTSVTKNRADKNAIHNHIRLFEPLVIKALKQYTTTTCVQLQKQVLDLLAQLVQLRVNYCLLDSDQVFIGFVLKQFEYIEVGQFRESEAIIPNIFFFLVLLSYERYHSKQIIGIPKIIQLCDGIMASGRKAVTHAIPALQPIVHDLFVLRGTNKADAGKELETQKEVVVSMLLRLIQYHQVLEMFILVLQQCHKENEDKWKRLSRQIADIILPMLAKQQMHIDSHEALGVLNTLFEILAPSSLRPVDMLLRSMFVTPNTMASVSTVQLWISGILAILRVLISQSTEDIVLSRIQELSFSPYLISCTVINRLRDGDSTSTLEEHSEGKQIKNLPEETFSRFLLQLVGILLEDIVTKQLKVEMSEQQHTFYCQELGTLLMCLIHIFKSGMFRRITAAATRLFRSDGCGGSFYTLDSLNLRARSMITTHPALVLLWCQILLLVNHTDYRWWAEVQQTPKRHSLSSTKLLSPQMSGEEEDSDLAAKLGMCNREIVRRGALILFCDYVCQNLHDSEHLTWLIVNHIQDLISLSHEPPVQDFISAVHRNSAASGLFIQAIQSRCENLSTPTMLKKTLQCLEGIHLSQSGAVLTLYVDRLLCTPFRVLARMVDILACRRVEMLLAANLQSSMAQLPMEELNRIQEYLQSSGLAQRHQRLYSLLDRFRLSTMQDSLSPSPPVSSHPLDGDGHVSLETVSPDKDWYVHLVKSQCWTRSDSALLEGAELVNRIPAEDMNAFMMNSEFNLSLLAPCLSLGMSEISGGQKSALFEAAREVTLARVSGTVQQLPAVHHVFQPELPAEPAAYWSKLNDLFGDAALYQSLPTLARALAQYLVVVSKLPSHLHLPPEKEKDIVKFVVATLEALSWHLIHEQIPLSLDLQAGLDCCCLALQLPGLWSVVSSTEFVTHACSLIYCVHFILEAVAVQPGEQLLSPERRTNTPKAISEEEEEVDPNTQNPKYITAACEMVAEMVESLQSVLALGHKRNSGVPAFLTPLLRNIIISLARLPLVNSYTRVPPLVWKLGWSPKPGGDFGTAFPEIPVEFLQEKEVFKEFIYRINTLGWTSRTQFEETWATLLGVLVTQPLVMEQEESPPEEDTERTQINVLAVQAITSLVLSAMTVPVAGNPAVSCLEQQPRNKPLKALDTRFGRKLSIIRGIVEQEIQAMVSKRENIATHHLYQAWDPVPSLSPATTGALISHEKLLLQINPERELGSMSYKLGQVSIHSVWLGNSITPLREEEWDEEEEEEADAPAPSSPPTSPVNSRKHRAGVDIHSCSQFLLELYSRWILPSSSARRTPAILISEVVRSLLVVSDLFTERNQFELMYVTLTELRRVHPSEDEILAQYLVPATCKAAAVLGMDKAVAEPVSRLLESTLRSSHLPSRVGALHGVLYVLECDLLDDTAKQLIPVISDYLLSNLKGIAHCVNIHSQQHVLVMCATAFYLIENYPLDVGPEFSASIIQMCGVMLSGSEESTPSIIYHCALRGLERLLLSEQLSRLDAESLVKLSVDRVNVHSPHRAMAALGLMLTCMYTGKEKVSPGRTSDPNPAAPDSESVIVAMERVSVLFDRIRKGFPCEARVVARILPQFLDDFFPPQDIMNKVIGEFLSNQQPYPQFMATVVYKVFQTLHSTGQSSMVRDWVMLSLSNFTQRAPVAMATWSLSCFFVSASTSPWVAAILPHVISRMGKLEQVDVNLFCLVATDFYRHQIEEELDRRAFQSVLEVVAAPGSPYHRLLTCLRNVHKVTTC
`CC(C)C1N=C2c3ccccc3N=C(SCC(=O)c3ccc(O)c(O)c3)N2C1=O` (configuration not stated) was tested, and the inhibition was 20% (inactive).
`CC(Cc1c[nH]c2ccccc12)NC(=O)c1ccncc1` (configuration not stated) was tested, and the inhibition was 2.9% (inactive) and 3% (inactive).
In the case of `O=[N+]([O-])c1ccccc1/C=C/CN1CCN(c2ccccc2)CC1`, the inhibition is reported as 32.8% (inactive).
`Cc1cc(SCC(=O)NCc2ccc3c(c2)OCO3)nc2ccccc12` was tested, and the inhibition was -10.7% (inactive).
`Cc1ccc(Cl)cc1N1CCN(C(=O)Cn2nc(C(F)(F)F)c(Br)c2C)CC1` was tested, and the inhibition was -5% (inactive).
For `N#C/C(=C\c1ccccc1F)c1nc(-c2cccc([N+](=O)[O-])c2)cs1`, the inhibition was 5.7% (inactive).
With `CC(C)(C)C1=CC(=Nc2ccccc2N)C=C(C(C)(C)C)C1O` (configuration not stated) the inhibition was 97% (active).
In the case of `CCc1ccc(NC(=O)CN2C(=O)C(c3ccccc3)=NC23CCCCC3)cc1`, the inhibition is reported as -7.57% (inactive).
For `CCCNC(=O)C1CN(C(=O)c2ccccc2F)CC1c1cccc(F)c1` (configuration not stated), the inhibition was -5.9% (inactive).
For `CCC(=O)NCc1nc2c(n1CC)CN(S(=O)(=O)Cc1ccc(Cl)cc1)CC2`, the inhibition was 0.5% (inactive).
`O=c1[nH]c(C=C2C=Nc3ccc(Br)cc32)c(O)n1Cc1ccc(Br)cc1` was tested, and the inhibition was 93% (active).
With `Cc1ccc(CNC(=O)N2CCCC(C)(C(=O)NCc3ccccc3)C2)cc1` (configuration not stated) the inhibition was 0.08% (inactive).
For `CCCNC(=O)Cc1cn(C)c2ncccc12`, the inhibition was -16.2% (inactive).
With `COc1ccc([N+](=O)[O-])cc1NCc1ccccc1Br` the inhibition was -6.4% (inactive).
`Nc1ncnc(N2CCN(c3ccccc3)CC2)c1[N+](=O)[O-]` was tested, and the inhibition was 7% (inactive).
For `CCOc1ccc(-c2ccc(N3CCN(C(=O)Cn4cnc5ccccc54)CC3)nn2)cc1`, the inhibition was 14.5% (inactive).
In the case of `COc1ccc(NC(=O)C2CCN(c3cnn(C)c(=O)c3)CC2)c(OC)c1`, the inhibition is reported as 36.1% (inactive).
`CC(C)CC1C(=O)N(Cc2cn(Cc3ccco3)nn2)CCS(=O)(=O)N1Cc1ccc(-c2ccc(Cl)c(Cl)c2)cc1` (configuration not stated) was tested, and the inhibition was 97.6% (active).
In the case of `Cc1ccc([C@H]2C[C@H](O)[C@@H](n3cc(COC(=O)c4ccccc4)nn3)CN2CC2CCCCC2)cc1`, the inhibition is reported as 23.1% (inactive).
For `COc1ccc(C2CC(c3ccc(C)cc3)Nc3nc(N)nn32)cc1` (configuration not stated), the inhibition was 11.1% (inactive).
In the case of `COc1ccccc1NC(=O)C(CCS(C)(=O)=O)NC(C)=O` (configuration not stated), the inhibition is reported as 0% (inactive).
`COc1ccc(-c2c(-c3ccc(OC)cc3O)nc(C)nc2C(F)(F)F)cc1` was tested, and the inhibition was -2.9% (inactive).
For `NS(=O)(=O)c1ccc(C(=O)NCCOc2ccc(-c3ccccn3)nn2)cc1`, the inhibition was 100% (active).
With `Cc1ccccc1-n1c(=O)n(C2CC2)c(=O)c2c1ncn2Cc1c(F)cccc1F` the inhibition was -4.6% (inactive).
`O=C(Nc1c2c(nn1-c1ccc(Cl)cc1)CSC2)c1ccc(F)cc1` was tested, and the inhibition was 21% (inactive).
For `CC(=O)c1c(C(C)=O)c(C)n(Cc2ccco2)c1C`, the inhibition was 1.2% (inactive).
`COc1ccccc1C1=NN(C(=O)CN2CCC(C)CC2)C(c2ccc(C)cc2)C1` (configuration not stated) was tested, and the inhibition was 12.9% (inactive).
For `Cc1ccc(C(=O)N2CCN(c3ccccc3)CC2)c(Cl)c1`, the inhibition was 2.2% (inactive).
In the case of `O=C(NCc1cccs1)C1CCc2sc(C(=O)N3CCCCC3)cc2C1` (configuration not stated), the inhibition is reported as 3.05% (inactive).
`COc1cccc(N2CCN(C(=O)c3ccc(Cl)cc3Cl)C(C)C2=O)c1` (configuration not stated) was tested, and the inhibition was 3.4% (inactive).
`CCOc1ccc(-n2c(C)nc3cc(C(=O)NCC(OCC)OCC)ccc32)cc1` was tested, and the inhibition was 23% (inactive).
With `O=C(c1ccc(C(F)(F)F)s1)N1CCc2c(nc3cc(-c4ccccc4)[nH]n3c2=O)C1` the inhibition was 42.1% (inactive).
`CCN(CC)C(=O)CSc1nnc(NC(C)=O)s1` was tested, and the inhibition was -5.1% (inactive).
With `COc1cccc(C2CC(=O)C3=C(C2)Nc2ccccc2NC3c2cccc(F)c2)c1` (configuration not stated) the inhibition was 25% (inactive).
`COc1cc(CN2CCN(Cc3cc(OC)c(OC)c(OC)c3)CC2)cc(OC)c1` was tested, and the inhibition was -4.6% (inactive).
In the case of `Cc1ccccc1NC(=O)CSc1nnc(-c2ccco2)n1C`, the inhibition is reported as 1% (inactive).
With `Cc1ccc(N2C(=O)C3C4c5ccccc5C(CO)(c5ccccc54)C3C2=O)cc1[N+](=O)[O-]` (configuration not stated) the inhibition was 27% (inactive).
In the case of `CCCN1CCN(c2ncnc3c2nc2n3CCCC2)CC1`, the inhibition is reported as -1.5% (inactive).
For `CCOc1ccc(NS(=O)(=O)c2ccc(Cl)cc2)cc1`, the inhibition was -13% (inactive).
`CC(C)CNC(=O)C(=O)NCC(c1ccco1)S(=O)(=O)c1cccs1` (configuration not stated) was tested, and the inhibition was -9.6% (inactive).
In the case of `Oc1c(C(Nc2ccccn2)c2ccncc2)ccc2cccnc12` (configuration not stated), the inhibition is reported as 100% (active).
With `O=C(Cc1nnc(-c2cccc(F)c2)o1)N1CCOCC1` the inhibition was -5.8% (inactive).
`Cc1ccc2[nH]cc(CCN3CC(C(=O)Nc4ccc(Br)cc4)CC3=O)c2c1` (configuration not stated) was tested, and the inhibition was 53.5% (active).
In the case of `C=CCNC(=O)c1c(F)ccc(S(=O)(=O)N2CCCCCC2)c1F`, the inhibition is reported as -7% (inactive).
In the case of `CNc1nccc(N2CCC(CC(=O)N3CCN(c4ccccc4)CC3)CC2)n1`, the inhibition is reported as 13.2% (inactive).
In the case of `CCCCC(=O)Nc1n[nH]c(C)c1-c1ccc(Cl)cc1`, the inhibition is reported as 2.8% (inactive).
In the case of `O=C(c1cccc(OCC2CCCN(C(=O)c3ccccc3F)C2)c1)N1CCCCC1` (configuration not stated), the inhibition is reported as -4.06% (inactive).
For `Cc1nc2sccn2c1-c1csc(Nc2ncccn2)n1`, the inhibition was 3% (inactive).
`COc1cc(OC)c2c(C)cc(=O)oc2c1C(CCN1CCCCC1)c1ccc(N(C)C)cc1` (configuration not stated) was tested, and the inhibition was 78.3% (active).
In the case of `Cc1cc(CNC(=O)CSc2ccncc2)no1`, the inhibition is reported as -14.6% (inactive).
`Cc1ccc(C(=O)N2CCC(CC(=O)NCCN3CCCCCC3)CC2)cc1` was tested, and the inhibition was 13.3% (inactive).
In the case of `O=C(c1ncn[nH]1)N1CCN(Cc2ccccc2)CC1`, the inhibition is reported as 90.3% (active).
In the case of `O=C(NCc1nnc2n1CCCC2)c1ccc2c(c1)OCO2`, the inhibition is reported as -5.87% (inactive).
`Cc1cc2c(N3CCCC(C(=O)Nc4cccc(F)c4)C3)nccc2s1` (configuration not stated) was tested, and the inhibition was -8.41% (inactive).
In the case of `COc1ccc(C2=NN3COc4ccc(Br)cc4C3C2)cc1` (configuration not stated), the inhibition is reported as 34% (inactive).
In the case of `O=c1c(Cl)c(N2CCCC2)cnn1-c1ccccc1`, the inhibition is reported as -0.3% (inactive).
For `CC(=O)NCCN1C(=O)C(=O)C(=C(O)c2ccc(Cl)cc2)C1c1ccc(Br)cc1` (configuration not stated), the inhibition was -0.6% (inactive).
For `Cc1ccc(-c2ccc(CN3C(C(C)C)C(=O)N(Cc4cn(CCC5OCCCO5)nn4)CCS3(=O)=O)cc2)cc1` (configuration not stated), the inhibition was 19% (inactive).
With `Oc1ccc(N=Nc2nccs2)c(O)c1` the inhibition was 99.9% (active).
With `COc1ccc(C2=NN(C(=O)CN3CCN(C)CC3)C(c3ccccc3C)C2)cc1` (configuration not stated) the inhibition was 42% (inactive).
For `O=C1NC(=O)/C(=C\c2ccc(-c3cccc(Cl)c3)o2)S1`, the inhibition was 58% (active).
In the case of `CCOc1ccc(CNC(=O)C2CCCN(c3ccc(N4CCOCC4)nn3)C2)cc1` (configuration not stated), the inhibition is reported as -1.05% (inactive).
In the case of `COc1ccc(Br)cc1C(=O)Nc1cc2cccc([N+](=O)[O-])c2oc1=O`, the inhibition is reported as -7% (inactive).
In the case of `c1csc(CN2CCN(c3cnn4cnnc4c3)CC2)c1`, the inhibition is reported as 0.4% (inactive).
`Cc1[nH]nc(-c2ccsc2)c1NC(=O)Cc1ccccc1` was tested, and the inhibition was -4% (inactive).
With `CC(C)C1C(=O)N(Cc2cn(CCC3OCCO3)nn2)CCS(=O)(=O)N1Cc1ccc(-c2ccccc2C(F)(F)F)cc1` (configuration not stated) the inhibition was 43.5% (inactive).
With `COc1cccc(CCC(=O)N2CCCN(c3ncccc3-c3nc(C4CC4)no3)CC2)c1` the inhibition was -31.2% (inactive).
`CC(C)NC(=O)N1CCc2[nH]cnc2C1c1ccccn1` (configuration not stated) was tested, and the inhibition was 83.5% (active).
With `c1ccc(-n2ncc(-c3nn[nH]n3)n2)cc1` the inhibition was 59% (active) and -6.45% (inactive).
For `O=C(Nc1ccccc1I)c1ccccc1F`, the inhibition was -15.8% (inactive) and -24% (inactive).
In the case of `COc1ccc(C=C2Oc3c(ccc4c3CN(Cc3ccc(OC)c(OC)c3)CO4)C2=O)cc1OC`, the inhibition is reported as 44% (inactive).
With `N#CC1=C(N)Oc2c(sc3ccccc23)C1c1ccco1` (configuration not stated) the inhibition was 53% (active).
With `COCCN=C1Nc2ccccc2NC12CCCN(C(=O)Cc1cccs1)C2` (configuration not stated) the inhibition was 63% (active).
For `CCOc1ccc(NC(=O)N2CC(C)Oc3ccc(C)cc32)cc1` (configuration not stated), the inhibition was 1.01% (inactive).
`O=C(c1ccc2c(c1)OCO2)N1CCOCC1` was tested, and the inhibition was 1% (inactive).
In the case of `O=C(NCCC1CCN(C(=O)c2ccc(F)cc2)CC1)c1ccc(F)cc1`, the inhibition is reported as -1.87% (inactive).
In the case of `CCN1CCN(C(=O)c2c(C(C)C)nn(-c3cccc(Cl)c3)c2C(C)C)CC1`, the inhibition is reported as 32.9% (inactive).
For `O=C(C1COc2ccccc2O1)N1CC(c2nc(-c3cccc(C(F)(F)F)c3)no2)C1` (configuration not stated), the inhibition was 88.9% (active).
With `CCN(CC)S(=O)(=O)N(CC(=O)NC(C)(C)C)Cc1ccc(F)cc1` the inhibition was -4% (inactive).
With `COc1ccccc1CNC(=O)C1CCN(c2cncnc2N2CCN(C)CC2)CC1` the inhibition was 5.19% (inactive).
In the case of `COc1cc(/C=C2\SC(=N)N(c3ccccc3OC)C2=O)ccc1O`, the inhibition is reported as 36% (inactive).
For `CCOc1ccc(C2Nc3ccc4ncccc4c3C3=C2C(=O)CC(C)(C)C3)cc1` (configuration not stated), the inhibition was 3% (inactive).
For `O=S1(=O)CC(N2CCN(Cc3ccccc3F)CC2)CN1Cc1cn(Cc2cccc(C(F)(F)F)c2)nn1` (configuration not stated), the inhibition was 6.8% (inactive).
`c1ccc2c(c1)CCN2c1nc(N2CCOCC2)c2n[nH]nc2n1` was tested, and the inhibition was 83.5% (active).
With `CCN1C(=O)CCc2cc(NC(=O)c3sccc3C)ccc21` the inhibition was -2.8% (inactive).
`O=C(CSc1nnc(-c2ccco2)n1-c1ccccc1)Nc1ccc(F)cc1` was tested, and the inhibition was 11.2% (inactive).
For `CCC(=O)Nc1ccc(S(=O)(=O)N2CCN(C)c3ccccc32)cc1`, the inhibition was -1.8% (inactive).
`Cc1cc(C)nc(Nc2nc(CC(=O)Nc3nc(-c4ccco4)cs3)cs2)n1` was tested, and the inhibition was 83.2% (active).
With `COc1ccc2c(c1)OCC/C2=N\OC(=O)c1cc(Cl)ccc1OC` the inhibition was “inactive”.
`COc1ccccc1OCCNC(=O)CSc1ccc(C(F)(F)F)cc1[N+](=O)[O-]` was tested, and the inhibition was 2% (inactive).
`COc1cccc(C=C2Oc3c(ccc(O)c3CN3CCCCC3C)C2=O)c1OC` (configuration not stated) was tested, and the inhibition was 15.7% (inactive).
For `COc1ccc(OC)c(Nc2nc(CC(=O)Nc3nc4ccccc4s3)cs2)c1`, the inhibition was 54.7% (active).
For `CC(C)Cn1cc2c3c(cccc31)CN(C(=O)Nc1ccc(F)cc1)CC2`, the inhibition was 0.25% (inactive).
For `COc1ccccc1-n1c(C)nc2cc(C(=O)NCc3cccnc3)ccc21`, the inhibition was 0% (inactive).
`COc1ccc(C2=NN(C(=O)CCC(=O)O)C(c3ccc(F)cc3)C2)cc1OC` (configuration not stated) was tested, and the inhibition was -2.9% (inactive).
`CCOc1cc(-c2ccc(O)c(OC)c2)cc(=O)c2c(C)oc(C)c12` was tested, and the inhibition was 51% (active).
With `CC(C)(C)NC(=O)N1CCC(CNS(=O)(=O)c2ccc(Br)s2)CC1` the inhibition was -7.3% (inactive).
